About 2,000 (36%) of roughly 5,500 compounds were called active. Roughly 18% stayed inconclusive and do not appear here. No stated cut-off is given here; in the data, active means normalized growth mostly below about 0.91 (no sharp cut-off); inconclusive means no clear call, values can overlap the other calls; inactive means mostly above about 0.92. This is one part of the list.
Assay: chemical genetic growth profiling, strain panel (AID 1159580);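 further: tested at 20 µM; growth read once vehicle control cultures reached saturation at 30 °C; 1 = growth at the plate median or of vehicle wells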
Details: growth OD
[1] = S. cerevisiae deletion strains, locus YDL101C, strain DUN1, stronger effect = lower value
[2] = S. cerevisiae deletion strains, locus YHR030C, strain SLT2, stronger effect = lower value
[3] = S. cerevisiae deletion strains, locus YAL013W, strain DEP1, stronger effect = lower value
[4] = S. cerevisiae deletion strains, locus YBR229C, strain ROT2, stronger effect = lower value
[5] = S. cerevisiae deletion strains, locus YCL061C, strain MRC1, stronger effect = lower value
[6] = S. cerevisiae deletion strains, locus YDL134C, strain PPH21, stronger effect = lower value
[7] = S. cerevisiae deletion strains, locus YDR150W, strain NUM1, stronger effect = lower value
[8] = S. cerevisiae deletion strains, locus YEL061C, strain CIN8, stronger effect = lower value
[9] = S. cerevisiae deletion strains, locus YGR078C, strain PAC10, stronger effect = lower value
[10] = S. cerevisiae deletion strains, locus YGR229C, strain SMI1, stronger effect = lower value
[11] = S. cerevisiae deletion strains, locus YHR087W, strain rtc3, stronger effect = lower value
[12] = S. cerevisiae deletion strains, locus YJL187C, strain SWE1, stronger effect = lower value
[13] = S. cerevisiae deletion strains, locus YJR043C, strain POL32, stronger effect = lower value
[14] = S. cerevisiae deletion strains, locus YJR075W, strain HOC1, stronger effect = lower value
[15] = S. cerevisiae deletion strains, locus YKL190W, strain CNB1, stronger effect = lower value
[16] = S. cerevisiae deletion strains, locus YLR039C, strain RIC1, stronger effect = lower value
[17] = S. cerevisiae deletion strains, locus YLR058C, strain SHM2 (second series), stronger effect = lower value
[18] = S. cerevisiae deletion strains, locus YLR085C, strain ARP6, stronger effect = lower value
[19] = S. cerevisiae deletion strains, locus YLR262C, strain YPT6, stronger effect = lower value
[20] = S. cerevisiae deletion strains, locus YML094W, strain GIM5, stronger effect = lower value
[21] = S. cerevisiae deletion strains, locus YMR219W, strain ESC1, stronger effect = lower value
[22] = S. cerevisiae deletion strains, locus YMR263W, strain SAP30, stronger effect = lower value
[23] = S. cerevisiae deletion strains, locus YMR307W, strain GAS1, stronger effect = lower value
[24] = S. cerevisiae deletion strains, locus YNL153C, strain GIM3, stronger effect = lower value
[25] = S. cerevisiae deletion strains, locus YNL298W, strain CLA4 (second series), stronger effect = lower value
[26] = S. cerevisiae deletion strains, locus YNL322C, strain KRE1, stronger effect = lower value
[27] = S. cerevisiae deletion strains, locus YNR030W, strain Alg12, stronger effect = lower value
[28] = S. cerevisiae deletion strains, locus YPL055C, strain LGE1, stronger effect = lower value
[29] = S. cerevisiae deletion strains, locus YPL241C, strain CIN2, stronger effect = lower value
[30] = S. cerevisiae deletion strains, locus YPR135W, strain CTF4, stronger effect = lower value
[31] = S. cerevisiae deletion strains, locus YOL006C, strain TOP1, stronger effect = lower value

Measured: normalized growth

O=C1CSC(=Nc2cc(Cl)cc(Cl)c2)N1Cc1cccnc1
inactive: S. cerevisiae deletion strains, locus YAR019C, strain CDC15, stronger effect = lower value 0.997 | S. cerevisiae deletion strains, locus YBL105C, strain PKC1, stronger effect = lower value 0.989 | S. cerevisiae deletion strains, locus YBR135W, strain CKS1, stronger effect = lower value 0.995 | S. cerevisiae deletion strains, locus YBR136W, strain MEC1, stronger effect = lower value 0.986 | S. cerevisiae deletion strains, locus YBR160W, strain CDC28, stronger effect = lower value 0.992 | S. cerevisiae deletion strains, locus YDL017W, strain CDC7, stronger effect = lower value 0.991 | S. cerevisiae deletion strains, locus YDL028C, strain MPS1, stronger effect = lower value 0.994 | [1] 0.988 | S. cerevisiae deletion strains, locus YDL108W, strain KIN28, stronger effect = lower value 0.97 | S. cerevisiae deletion strains, locus YDL132W, strain cdc53, stronger effect = lower value 0.997 | S. cerevisiae deletion strains, locus YDL214C, strain PRR2, stronger effect = lower value 0.924 | S. cerevisiae deletion strains, locus YDR052C, strain DBF4, stronger effect = lower value 0.995 | S. cerevisiae deletion strains, locus YDR054C, strain cdc34, stronger effect = lower value 0.983 | S. cerevisiae deletion strains, locus YDR226W, strain ADK1, stronger effect = lower value 0.996 | S. cerevisiae deletion strains, locus YDR477W, strain SNF1, stronger effect = lower value 0.947 | S. cerevisiae deletion strains, locus YER123W, strain YCK3, stronger effect = lower value 0.887 | S. cerevisiae deletion strains, locus YER133W, strain GLC7, stronger effect = lower value 0.927 | S. cerevisiae deletion strains, locus YFL009W, strain cdc4, stronger effect = lower value 0.986 | S. cerevisiae deletion strains, locus YFL029C, strain CAK1, stronger effect = lower value 0.994 | S. cerevisiae deletion strains, locus YFR003C, strain YPI1, stronger effect = lower value 0.991 | S. cerevisiae deletion strains, locus YFR019W, strain FAB1, stronger effect = lower value 0.944 | S. cerevisiae deletion strains, locus YFR028C, strain CDC14, stronger effect = lower value 0.994 | S. cerevisiae deletion strains, locus YGR040W, strain KSS1, stronger effect = lower value 0.937 | S. cerevisiae deletion strains, locus YGR052W, strain FMP48, stronger effect = lower value 1.03 | S. cerevisiae deletion strains, locus YGR092W, strain DBF2, stronger effect = lower value 0.947 | [2] 1.14 | S. cerevisiae deletion strains, locus YHR079C, strain IRE1, stronger effect = lower value 1.05 | S. cerevisiae deletion strains, locus YHR082C, strain KSP1, stronger effect = lower value 1.01 | S. cerevisiae deletion strains, locus YHR205W, strain SCH9, stronger effect = lower value 0.958 | S. cerevisiae deletion strains, locus YIL147C, strain SLN1, stronger effect = lower value 0.986 | S. cerevisiae deletion strains, locus YJL095W, strain BCK1, stronger effect = lower value 1.03 | S. cerevisiae deletion strains, locus YJL128C, strain PBS2, stronger effect = lower value 0.974 | S. cerevisiae deletion strains, locus YJL157C, strain FAR1, stronger effect = lower value 0.931 | S. cerevisiae deletion strains, locus YJR016C, strain ILV3, stronger effect = lower value 0.996 | S. cerevisiae deletion strains, locus YJR066W, strain TOR1 (second series), stronger effect = lower value 0.912 | S. cerevisiae deletion strains, locus YJR066W, strain TOR1, stronger effect = lower value 1.02 | S. cerevisiae deletion strains, locus YKL048C, strain ELM1, stronger effect = lower value 0.974 | S. cerevisiae deletion strains, locus YKL067W, strain YNK1, stronger effect = lower value 0.948 | S. cerevisiae deletion strains, locus YKL101W, strain HSL1, stronger effect = lower value 0.958 | S. cerevisiae deletion strains, locus YKL193C, strain SDS22, stronger effect = lower value 0.999 | S. cerevisiae deletion strains, locus YKL203C, strain TOR2, stronger effect = lower value 1.02 | S. cerevisiae deletion strains, locus YLR113W, strain HOG1, stronger effect = lower value 0.968 | S. cerevisiae deletion strains, locus YLR133W, strain CKI1, stronger effect = lower value 0.955 | S. cerevisiae deletion strains, locus YLR403W, strain SFP1, stronger effect = lower value 0.957 | S. cerevisiae deletion strains, locus YML070W, strain DAK1, stronger effect = lower value 0.918 | S. cerevisiae deletion strains, locus YMR001C, strain CDC5, stronger effect = lower value 0.996 | S. cerevisiae deletion strains, locus YMR205C, strain PFK2 (second series), stronger effect = lower value 0.938 | S. cerevisiae deletion strains, locus YMR277W, strain FCP1, stronger effect = lower value 0.996 | S. cerevisiae deletion strains, locus YNL006W, strain LST8, stronger effect = lower value 0.994 | S. cerevisiae deletion strains, locus YNL020C, strain ARK1, stronger effect = lower value 0.945 | S. cerevisiae deletion strains, locus YNL161W, strain CBK1, stronger effect = lower value 0.996 | S. cerevisiae deletion strains, locus YNL183C, strain NPR1, stronger effect = lower value 1.03 | S. cerevisiae deletion strains, locus YNL207W, strain RIO2, stronger effect = lower value 0.993 | S. cerevisiae deletion strains, locus YNL222W, strain SSU72, stronger effect = lower value 1 | S. cerevisiae deletion strains, locus YNL307C, strain MCK1 (second series), stronger effect = lower value 0.952 | S. cerevisiae deletion strains, locus YOL078W, strain AVO1, stronger effect = lower value 0.998 | S. cerevisiae deletion strains, locus YOL136C, strain PFK27, stronger effect = lower value 0.927 | S. cerevisiae deletion strains, locus YOR061W, strain CKA2, stronger effect = lower value 0.927 | S. cerevisiae deletion strains, locus YOR119C, strain RIO1, stronger effect = lower value 0.981 | S. cerevisiae deletion strains, locus YOR231W, strain MKK1, stronger effect = lower value 1.02 | S. cerevisiae deletion strains, locus YOR329C, strain SCD5, stronger effect = lower value 0.994 | S. cerevisiae deletion strains, locus YPL031C, strain PHO85, stronger effect = lower value 0.949 | S. cerevisiae deletion strains, locus YPL153C, strain RAD53, stronger effect = lower value 0.923 | S. cerevisiae deletion strains, locus YPL204W, strain HRR25, stronger effect = lower value 0.944 | S. cerevisiae deletion strains, locus YPL209C, strain IPL1, stronger effect = lower value 0.991 | S. cerevisiae deletion strains, locus YPL256C, strain CLN2, stronger effect = lower value 1.04 | S. cerevisiae deletion strains, locus YPR025C, strain CCL1, stronger effect = lower value 0.992 | S. cerevisiae deletion strains, locus YPR106W, strain ISR1, stronger effect = lower value 0.998 | S. cerevisiae deletion strains, locus YPR111W, strain DBF20, stronger effect = lower value 0.99 | S. cerevisiae deletion strains, strain NNK1, stronger effect = lower value 0.991 | S. cerevisiae deletion strains, strain TSCII, stronger effect = lower value 0.997

O=C(CSc1nnc(-c2ccco2)n1-c1ccc2c(c1)OCCO2)c1cccc(F)c1
inactive: [3] 0.983 | [4] 1 | [5] 0.997 | [1] 0.987 | [6] 1 | [7] 1.01 | [8] 0.984 | [9] 0.988 | [10] 1 | [2] 0.961 | [11] 1 | [12] 1.01 | [13] 0.997 | [14] 1.01 | [15] 1 | [16] 0.916 | [17] 1.01 | [18] 0.978 | [19] 0.954 | [20] 0.983 | [21] 0.988 | [22] 0.909 | [23] 0.77 | [24] 0.988 | [25] 0.977 | [26] 0.989 | [27] 0.988 | [28] 0.968 | [29] 0.994 | [30] 0.854

S=c1[nH]nc(-c2ccco2)n1-c1ccc2c(c1)OCCO2
inactive: [3] 0.998 | [4] 0.985 | [5] 0.994 | [1] 0.989 | [6] 0.991 | [7] 1.02 | [8] 1.02 | [9] 0.979 | [2] 1.05 | [11] 0.983 | [13] 0.987 | [14] 0.985 | [15] 0.989 | [16] 0.972 | [17] 0.98 | [18] 0.994 | [19] 0.991 | [20] 1 | [21] 0.991 | [22] 1.02 | [23] 1.05 | [24] 0.993 | [25] 1.01 | [26] 0.988 | [27] 1.01 | [31] 0.978 | [28] 0.971 | [29] 1 | [30] 1.06 | S. cerevisiae strains, strain wild type, stronger effect = lower value 0.979

COc1ccc(-n2c(SCc3ccc(Br)cc3)nnc2-c2ccco2)cc1
inactive: [3] 0.972 | [4] 1 | [1] 1 | [7] 0.962 | [8] 1.01 | [9] 0.987 | [10] 0.978 | [2] 0.79 | [11] 0.996 | [12] 1.01 | [13] 0.98 | [14] 0.969 | [16] 0.803 | [17] 0.989 | [18] 0.947 | [20] 0.993 | [21] 0.993 | [22] 0.989 | [23] 0.893 | [24] 0.996 | [25] 0.917 | [26] 0.984 | [27] 0.966 | [31] 0.889 | [28] 0.976 | [29] 0.986 | [30] 0.844
active: [19] 0.803

— PubChem BioAssay AID1159580 (chemical genetic matrix, 2015)
